Screens: PubChem BioAssay, several laboratories
Mcl1-Bid inh: disrupts binding of human Mcl-1 to Bid peptide; Q07820; TR-FRET Mcl-1/Bid-Dy647 peptide binding, 1536-well; inhibition, % at 21.7 µM; 220,000 compounds, 0.97% hits; AID 1021;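 active means compounds that cut the binding signal by more than half at the single screening dose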;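 further: His-tagged Mcl-1 with europium anti-His antibody binding Bid BH3 peptide; 0% = Mcl-1 plus peptide wells and 100% = peptide-only wells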
Mcl-1 Bim block: disrupts Bim peptide binding to human Mcl-1; Q07820; Bead-based flow cytometry, Bim peptide-Mcl-1 binding; inhibition, % at 10 µM; 190,000 compounds, 0.1% hits; AID 1009; in the data active means inhibition above about 40%;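 further: 0% = no compound tracer wells and 100% = peptide blocker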
GLD-1 RNA inh: GLD-1-TGE RNA interaction inhibition (C. elegans) | Q17339 | purified GLD-1 + fluorescein TGE RNA, fluorescence polarization | inhibition, % at 5.96 µM | 320,000 compounds, 0.44% hits | AID 2280;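 active means percent inhibition above a per-plate cutoff, the plate mean of test compounds plus 3 SD, cut at about 30% in these data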;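 further: 0% = DMSO wells with GLD-1 and probe and 100% = wells lacking GLD-1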
Target sequence (Q17339 whole entry, looked up): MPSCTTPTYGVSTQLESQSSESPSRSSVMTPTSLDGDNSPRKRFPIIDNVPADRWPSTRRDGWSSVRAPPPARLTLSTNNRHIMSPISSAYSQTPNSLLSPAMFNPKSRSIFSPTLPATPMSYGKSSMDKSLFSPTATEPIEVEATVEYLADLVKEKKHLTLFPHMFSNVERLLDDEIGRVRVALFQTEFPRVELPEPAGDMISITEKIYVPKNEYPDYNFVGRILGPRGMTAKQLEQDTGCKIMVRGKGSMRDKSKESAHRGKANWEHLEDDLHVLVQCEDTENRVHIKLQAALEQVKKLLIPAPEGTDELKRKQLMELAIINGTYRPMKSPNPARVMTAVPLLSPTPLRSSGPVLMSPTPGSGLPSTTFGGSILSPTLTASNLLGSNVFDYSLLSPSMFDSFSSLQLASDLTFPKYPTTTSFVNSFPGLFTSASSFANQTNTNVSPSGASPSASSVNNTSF
Bcl-xL primary: Bcl-xL (human) inhibition. GST-Bcl-xL / FITC-Bim BH3 peptide fluorescence polarization. inhibition, % at 10.9 µM. 320,000 compounds, 0.7% hits. AID 2129;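 active means inhibition above the mean of all tested compounds plus 3 SD, cutoff set per campaign, cut at about 30% in these data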;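 further: 0% = DMSO wells and 100% = unlabeled Bim-BH3 peptide competitor; inhibitors lower millipolarization by displacing the labeled peptide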
Target sequence (Q07817 whole entry, looked up): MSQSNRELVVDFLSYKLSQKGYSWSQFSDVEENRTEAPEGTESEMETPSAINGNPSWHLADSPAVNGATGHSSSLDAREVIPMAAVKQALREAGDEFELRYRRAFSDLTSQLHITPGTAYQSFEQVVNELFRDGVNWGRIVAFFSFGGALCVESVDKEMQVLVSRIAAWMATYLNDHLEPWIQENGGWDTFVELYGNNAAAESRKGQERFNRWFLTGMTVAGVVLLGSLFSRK
Mcl1 Noxa PPI: Mcl-1/Noxa interaction inhibition | TR-FRET Mcl-1/Noxa peptide binding, 2 h | inhibition, % at 21.7 µM | 220,000 compounds, 1.5% hits | AID 1022;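 active means compounds that cut the protein-peptide binding signal by more than 50% relative to plate controls in a single-dose test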;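 further: His-tagged Mcl-1 with rhodamine Noxa BH3 peptide and terbium anti-His antibody; 0% = Mcl-1 plus Noxa peptide wells and 100% = peptide-only wells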
MCL1-BIM inh: MCL1-BIM-BH3 interaction inhibition (human); 320,000 compounds, 0.68% hits; inhibition, % at 10.9 µM; Q07820; GST-MCL1 / FITC-Bim-BH3 fluorescence polarization;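 active means inhibition above the mean inhibition of all tested compounds plus 3 SD, set per campaign, cut at about 40% in these data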;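 further: 0% = DMSO wells and 100% = unlabeled Bim-BH3 peptide control; higher means more loss of mP so more displacement of Bim peptide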
Bcl-xL conf: counter-screen for MCL1 inhibitors: confirmation of human Bcl-xL inhibitors; shares compounds with MCL1-BIM inh; 1,700 compounds, 54% hits; GST-Bcl-xL / FITC-Bim BH3 peptide FP binding; inhibition, % at 10.9 µM;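 active means inhibition above a cutoff equal to the mean inhibition of all tested compounds plus 3 SD, cut at about 30% in these data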;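 further: 0% = DMSO wells and 100% = unlabeled Bim BH3 control peptide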
MCL1 BIM confirm: MCL1-BIM-BH3 interaction inhibition, confirmation | shares compounds with MCL1-BIM inh | GST-MCL1 / FITC-Bim-BH3 fluorescence polarization | inhibition, % at 10.9 µM | 1,700 compounds, 61% hits;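 active means inhibition above the average of all tested compounds plus 3 SD, cut at about 40% in these data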;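 further: 0% = DMSO wells and 100% = unlabeled Bim-BH3 control peptide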
GLD-1 TGE cf: confirmation of C. elegans GLD-1 TGE RNA binding inhibitors. GLD-1/FL-TGE RNA fluorescence polarization, biochemical. inhibition, % at 5.96 µM. 550 compounds, 10% hits. shares compounds with GLD-1 RNA inh;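 active means average inhibition across triplicates above the hit cutoff set in the primary screen, cut at about 32% in these data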;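 further: 0% = GLD-1 with RNA probe and DMSO and 100% = wells lacking GLD-1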
An asterisk follows results filed as active; · = not tested or not shown; + = active, no number. Only some compounds are listed: those with a hit (about 2.3% of all), similar ones and a draw of the others.

SMILES	Mcl1-Bid inh	Mcl-1 Bim block	GLD-1 RNA inh	Bcl-xL primary	Mcl1 Noxa PPI	MCL1-BIM inh	Bcl-xL conf	MCL1 BIM confirm	GLD-1 TGE cf
COc1ccccc1C(=O)Nc1ccc(-c2nnn(CC(=O)N3CCN(C(=O)c4ccco4)CC3)n2)cc1	-9	1	51*	0	20	-4	·	·	-6
CCN1C(=O)C(CC(=O)Nc2c(C)cccc2C)Nc2cc(S(=O)(=O)N(C)C)ccc21 (configuration not stated)	-37	-2	-3	6	9	8	·	·	·
O=C(CCN1C(=O)C2CCCCC2C1=O)Nc1ccc(Br)cc1F (configuration not stated)	·	·	4	-1	·	-5	·	·	·
COc1cc(/C=C2\S/C(=N/S(=O)(=O)Cc3ccccc3)NC2=O)c([N+](=O)[O-])cc1OC	6	·	19	28	11	23	·	·	·
O=C(NC12CC3CC(CC(C3)C1)C2)c1cnccn1	-14	-5	34*	42*	12	53*	29	40*	-10
COc1ccc(OC2CCN(S(=O)(=O)c3ccc(C(C)=O)cc3)CC2)cc1	·	·	-5	-4	·	-2	·	·	·
COc1ccc(CCNC(=O)c2nnn(CC(=O)Nc3ccc(C)cc3C)c2N)cc1OC	·	·	-7	-11	·	-17	·	·	·
CC1CN(C2=Nc3cccc4cccc2c34)CC(C)O1 (configuration not stated)	0	0	47*	38*	-15	35	·	·	36*
CCOC(=O)Cn1c(=O)c(-c2cc(Br)ccc2N)nc2ccccc21	-35	·	37*	70*	13	82*	108*	132*	50*
CCOc1ccc(OCCCCn2cnc3ccccc3c2=O)cc1	-15	1	0	-1	9	0	·	·	·
Nc1cc(C(F)(F)F)ccc1OCC1CCCO1 (configuration not stated)	·	·	5	4	·	7	·	·	·
O=C(NCCN1CCN(Cc2ccccc2)CC1)c1ccc(CS(=O)(=O)c2ccc(Br)cc2)o1	·	·	2	2	·	2	·	·	·
CN(C)C(=O)c1nc2ccc(Cl)cn2c1CNCc1ccccc1OC(F)(F)F	-63	0	2	4	5	0	·	·	·
CCN(CC(=O)Nc1c(F)cccc1F)C(=O)CN(C)S(=O)(=O)c1ccc(F)cc1	·	·	6	-6	·	-8	·	·	·
CCc1ccc(C2C(C#N)=C(N)SC(N)=C2C#N)s1	-79	-2	-60	-50	26	-98	·	·	·
CCn1c(CSc2nccn2C)nc2cc(C(=O)O)ccc21	-9	-2	45*	57*	19	65*	33*	44*	40*
CCc1ccccc1NC(=O)CNC(=O)c1cc(C2CC2)nn1-c1ccccc1	·	·	3	-6	·	-3	·	·	·
CSc1cccc(NC(=O)NNC(=O)C2CCN(S(=O)(=O)N(C)C)CC2)c1	·	·	-4	4	·	-1	·	·	·
CC(C)CCNc1c(-c2cccs2)nc2ccccn12	-49	0	46*	75*	18	68*	46*	69*	2
C=CCNC(=O)Cc1ccc(S(=O)(=O)N2CCOCC2)s1	·	·	-7	0	·	0	·	·	·
Cc1ccc(N2CCN(c3ccc(NCc4nc5ccccc5n4C)cc3)CC2)cc1	-64	-1	63*	74*	-24	90*	52*	48*	63*
CC(C)c1ccc(N2C(=O)/C(=C/N(C)C)SC2=S)cc1	-8	·	74*	+	-11	+	+	+	-6
O=C(CSC1=Nc2ccccc2C2=NC(CC(=O)NC3CCCCC3)C(=O)N12)NCc1ccco1 (configuration not stated)	-12	0	35*	61*	10	63*	46*	56*	29
COc1ccc(NS(=O)(=O)c2ccc(Cl)s2)cn1	-17	·	50*	72*	10	78*	72*	94*	54*
COc1ccccc1N1CCN(C(=O)C(C)NC(=O)c2cccc([N+](=O)[O-])c2)CC1 (configuration not stated)	·	·	-2	-2	·	6	·	·	·
SMILES	Mcl1-Bid inh	Mcl-1 Bim block	GLD-1 RNA inh	Bcl-xL primary	Mcl1 Noxa PPI	MCL1-BIM inh	Bcl-xL conf	MCL1 BIM confirm	GLD-1 TGE cf
COc1ccc(C2=NN(C(=O)/C=C/c3ccccc3)C(c3ccccc3)C2)c(OC(C)=O)c1 (configuration not stated)	6	-10	4	-2	-30	-1	·	·	·
O=C1C2CC=C(Cl)CC2C(=O)N1CCc1ccccc1 (configuration not stated)	-7	0	43*	33*	37	41*	·	·	21
COc1cccc(C(=O)N2CCN(C(=O)c3cccc(F)c3)CC2)c1	-19	0	53*	76*	-27	85*	0	0	5
COc1cccc(/C=N/NC(=O)CNC(=O)C(c2ccccc2)c2ccccc2)c1O	·	·	5	0	·	3	·	·	·
Cc1c(C)c2cc(Cl)c(O)c(CN(C)C)c2oc1=O	-27	0	7	8	10	11	·	·	·
CCSc1nc2ccccc2n1CC(N)=O	-11	-7	2	6	12	3	·	·	·
CCCSc1cc(NCCOC(=O)CCC)c([N+](=O)[O-])c2nonc12	-10	0	7	7	8	4	·	·	·
c1ccc(Nc2c(-c3ccco3)nc3ccccn23)cc1	-40	-4	-4	7	17	6	·	·	·
Cc1ccc[n+](-c2nc([O-])sc2/C=N/Nc2ccc([N+](=O)[O-])cc2)c1	-82	·	39*	42*	28	40*	·	·	39*
COc1ccc(C)cc1NC(=O)CN(C)S(=O)(=O)c1ccc2c(c1)CC(C)N2C(C)=O (configuration not stated)	·	·	4	3	·	-4	·	·	·
Nc1cccc(C(=O)OCC(=O)Nc2cccc3c2C(=O)c2ccccc2C3=O)c1	77*	-2	47*	98*	64*	118*	107*	146*	67*
O=C(O)c1ccc(Cl)c2c1C1C=CCC1C(c1ccccn1)N2 (configuration not stated)	56*	5	39*	85*	89*	115*	58*	82*	21
O=C(O)c1ccc2c(c1)[C@@H]1C=CC[C@@H]1[C@H](c1ccccn1)N2	·	·	34*	56*	·	86*	50*	85*	10
Cc1ccc(CS(=O)(=O)Cc2ccc(C(=O)NC3CC3)o2)cc1	·	·	33*	4	·	5	·	·	-8
Cc1ccc(/C=N/n2cnc3sc(-c4ccccc4)cc3c2=O)o1	6	0	65*	124*	13	67*	8	12	-2
NC(=O)/C(=C/c1ccco1)C(N)=S	-10	·	50*	86*	25	116*	21	18	-5
